Results published in ChEMBL document CHEMBL3988442, “University of Dundee, Small-Polar-MMV Screening Library” (2021).
In all, about 48,000 compounds went through this assay and about 13,000 (27%) showed an effect of 50% or more. The list shows a part of the results.

Tested on: Wolbachia pipientis
Assay: Anti-Wolbachia Cell-Based Screen
Format: functional
Design: scale not given: in the data most compounds retested in dose-response had high values
Conditions: 5 µM

First: CN(CCCc1nccn1C)C(=O)C1CCN(C(=O)C2CC2)CC1
Second: Cc1c(CNC(=O)C2CCCN2C(=O)C2CC2)oc2ccccc12 (stereo not given)
The “Percent Effect” value of the first is higher: 15.41% for the first, -1.359% for the second.

Going from `Cc1ccccc1CN1CCC2(CC1)CN(S(=O)(=O)c1ccccc1)C2.O=C(O)C(F)(F)F` to `CN1CCN(C(=O)c2ncn3c2CN(C)S(=O)(=O)c2ccccc2-3)CC1.O=C(O)C(F)(F)F`, the “Percent Effect” value rises from -17.23% to 82.4%.

First: Cc1occc1C(=O)N1CCC[C@]2(C[C@@H](OCc3ccncc3)CO2)C1.O=C(O)C(F)(F)F
Second: CN1Cc2c(C(=O)NC3CCCCC3)ncn2-c2ccccc2S1(=O)=O.O=C(O)C(F)(F)F
The “Percent Effect” value of the first is lower: -11.73% for the first, 115.3% for the second.

Compared with `CCc1cc(C(=O)N2CCCC2c2nc(C)c(CC)c(O)n2)on1` (stereo not given), `CCc1c(C)nc(C2CCCN2C(=O)c2cc(C)no2)nc1O` (stereo not given) is lower in “Percent Effect” value: 110.9% for the first, 101.8% for the second.

Compared with `CCc1cc(C(=O)N2CCCC2c2nc(C)c(F)c(O)n2)on1` (stereo not given), `CCc1nc(C2CCCN2C(=O)c2ccc3c(c2)nc(C)n3C)no1` (stereo not given) is higher in “Percent Effect” value: -4.896% for the first, 0.7608% for the second.

Going from `CCc1nc(C2CCCN2C(=O)C2=COCC2)no1` (stereo not given) to `CCc1nc(CN2CCCN(Cc3cnn(C)c3)CC2)no1`, the “Percent Effect” value falls from -4.333% to -7.215%.

Going from `O=C1CO[C@H]2CN(Cc3ccc4c(c3)OCO4)C[C@H]2N1` to `O=C1CC(c2ccc3c(c2)OCO3)c2cn[nH]c2N1` (stereo not given), the “Percent Effect” value rises from -13.01% to 104.3%.

Compared with `Cn1ncc2c1NC(=O)CC2c1cc2c(cc1Cl)OCO2` (stereo not given), `CCC1CN(C(=O)c2csc(-c3cnn(C)c3)n2)CCO1` (stereo not given) is higher in “Percent Effect” value: -77.33% for the first, 8.184% for the second.

Compared with `CCC(C)(NCc1ncc(C(C)C)o1)c1nccs1` (stereo not given), `CCc1nc(CCNC(=O)NC2CCN(C(C)C)C2)sc1C` (stereo not given) is lower in “Percent Effect” value: -9.094% for the first, -28.06% for the second.

First: CN(C)[C@@H]1CO[C@H](CNC(=O)Nc2ccccc2)[C@H]1O
Second: Cc1c(C(=O)NC2CCCC2)nnn1-c1ccccc1
The “Percent Effect” value of the first is higher: -15.17% for the first, -16.4% for the second.

Going from `CN(Cc1c(F)cccc1Cl)C(=O)Nc1cnn(CC(N)=O)c1` to `COc1ccc(N(CCC(N)=O)C(=O)CSc2ccc(F)c(F)c2)cc1`, the “Percent Effect” value rises from -4.374% to 6.569%.

Compared with `CCOc1ccc2nc(CN3CCOC(CN)C3)ccc2c1` (stereo not given), `COc1ccc(/C=C/CN2CCN(c3nccnc3C)CC2)cc1` is lower in “Percent Effect” value: 8.772% for the first, 1.299% for the second.

Compared with `CC(C)c1n[nH]c(C2CN(C(=O)c3ccnc(C4CC4)n3)CCO2)n1` (stereo not given), `Cc1nccc(C(=O)N2CCOC(c3nc(C(C)C)n[nH]3)C2)n1` (stereo not given) is higher in “Percent Effect” value: 106.2% for the first, 122.6% for the second.

Going from `CC1CCc2nc(O)c(C(=O)NCc3ccncc3)cc2C1` (stereo not given) to `Cc1ncc(CN2CCCC2c2ccc(C(=O)NCc3ccoc3)s2)s1` (stereo not given), the “Percent Effect” value rises from 0.9729% to 9.292%.

Going from `CCN1Cc2c(C(=O)NC)ncn2-c2ccccc2S1(=O)=O` to `CCN1Cc2c(C(=O)NC(C)C)ncn2-c2ccccc2S1(=O)=O`, the “Percent Effect” value rises from -8.627% to -5.811%.

Going from `CN(C(=O)c1ncn2c1CN(C)S(=O)(=O)c1ccccc1-2)C1CC1.O=C(O)C(F)(F)F` to `CCC(C)(C)NC(=O)c1ncn2c1CN(C)S(=O)(=O)c1ccccc1-2.O=C(O)C(F)(F)F`, the “Percent Effect” value rises from 110.5% to 117.1%.

First: CN1Cc2c(C(=O)N3CCOCC3)ncn2-c2ccccc2S1(=O)=O
Second: CN1CCN(C(=O)c2ncn3c2CNS(=O)(=O)c2ccccc2-3)CC1
The “Percent Effect” value of the first is lower: -2.827% for the first, 3.453% for the second.

Compared with `CC(C)CN1Cc2c(C(=O)NC3CC3)ncn2-c2ccccc2S1(=O)=O`, `CCCNC(=O)c1ncn2c1CN(CC(C)C)S(=O)(=O)c1ccccc1-2` is higher in “Percent Effect” value: 24.74% for the first, 51.12% for the second.

Going from `CCNC(=O)c1ncn2c1CN(C)S(=O)(=O)c1ccccc1-2` to `CCCN(CC)C(=O)c1ncn2c1CN(C)S(=O)(=O)c1ccccc1-2`, the “Percent Effect” value rises from 6.974% to 93.03%.

Going from `Cc1ncsc1CCN(C)C(=O)c1c(O)cccc1O` to `CCOc1cccc(NS(=O)(=O)c2cc(C)c(C(=O)O)s2)c1`, the “Percent Effect” value falls from -0.9599% to -3.705%.

Going from `O=C(CCn1nnc2ccccc2c1=O)N(CC1CCOC1)C1CC1` (stereo not given) to `CN1Cc2c(C(=O)NCC3CCCO3)ncn2-c2ccccc2S1(=O)=O` (stereo not given), the “Percent Effect” value rises from -7.506% to 113.6%.

Compared with `CCCOC1CCCN(C(=O)Cn2cccc(C(F)(F)F)c2=O)C1` (stereo not given), `CCc1nc(CC(=O)N2CCCC2Cn2cccn2)cs1` (stereo not given) is lower in “Percent Effect” value: -4.197% for the first, -8.177% for the second.

Going from `CN1Cc2c(C(=O)Nc3cccnc3)ncn2-c2ccccc2S1(=O)=O.O=C(O)C(F)(F)F` to `CC(C)C(C)NC(=O)c1ncn2c1CN(C)S(=O)(=O)c1ccccc1-2.O=C(O)C(F)(F)F` (stereo not given), the “Percent Effect” value rises from -4.618% to 211.3%.

Going from `CCN1Cc2c(C(=O)NC(C)C(C)C)ncn2-c2ccccc2S1(=O)=O` (stereo not given) to `CCC(CC)NC(=O)c1ncn2c1CN(CC)S(=O)(=O)c1ccccc1-2.O=C(O)C(F)(F)F`, the “Percent Effect” value falls from 6.168% to 4.599%.

First: O=C(c1ncn2c1CNS(=O)(=O)c1ccccc1-2)N1CC=CC1
Second: O=C(c1csc(-c2ccccn2)n1)N1CCCC1Cn1cccn1 (stereo not given)
The “Percent Effect” value of the first is lower: -15.18% for the first, 108.1% for the second.

Compared with `O=C(c1csc(-c2ncccn2)n1)N1CCCC1Cn1cccn1` (stereo not given), `O=C(c1csc(-c2cnccn2)n1)N1CCCC1Cn1cccn1` (stereo not given) is higher in “Percent Effect” value: 100.9% for the first, 125.1% for the second.

First: O=C(c1csc(-c2cccs2)n1)N1CCCC1Cn1cccn1 (stereo not given)
Second: Cn1cc(-c2nc(C(=O)N3CCCC3Cn3cccn3)cs2)cn1 (stereo not given)
The “Percent Effect” value of the first is lower: 4.192% for the first, 119.5% for the second.

Compared with `CN(CC(=O)N1CCCC1Cn1cccn1)c1cnccn1` (stereo not given), `O=C(CN1CCCCCC1=O)NCC1CCN(c2ccccc2)C1` (stereo not given) is lower in “Percent Effect” value: -3.712% for the first, -4.287% for the second.

Compared with `O=C(N1CCOCC1CO)C1(c2cccs2)CCCC1` (stereo not given), `CCCc1nnc(N2CCN(C3CCCC3)CC2)o1` is lower in “Percent Effect” value: 1.205% for the first, -0.2431% for the second.

Compared with `CCCc1nnc(N2CCN(c3ccccc3Cl)CC2)o1`, `CCCc1nnc(N2CCN(c3ccccc3F)CC2)o1` is higher in “Percent Effect” value: 94.38% for the first, 104.4% for the second.

Going from `CCCc1nnc(N2CCN(c3cccc(C)c3C)CC2)o1` to `CCCc1nnc(N2CCC(C3CCN(C)CC3)CC2)o1`, the “Percent Effect” value falls from 106.7% to -0.3277%.

First: CCCc1nnc(N2CCC(N3CCCC(O)C3)CC2)o1 (stereo not given)
Second: CCCc1nnc(N2CCC(N3CCN(CCO)CC3)CC2)o1
The “Percent Effect” value of the first is higher: 11.24% for the first, -3.287% for the second.

In the case of `CCc1nnc(N2CCN(CCc3ccccc3)C(=O)C2)o1`, the “Percent Effect” value is reported as -17.07%.
